This is an account of results in PubChem BioAssay (Tox21).

Where “and” joins values, the source holds several entries; their conditions need not be identical. Equal entries are not always repeated. Inconclusive results are not listed. A call without a number means that no potency is given here. A structure can be active in one record and inactive in another. Calls of active or inactive are those of the source. Calls follow the shape of the dose curve; as a rule, active = well fitted inhibition curve with a large enough effect in the repeat runs; inconclusive = weak or mixed curves; inactive = no such curve, though single readings can be large or run the other way.
Potency is read from the fitted curve at half-maximal effect.

Chain of Cytochrome P450 3A4 (Homo sapiens) (P08684 whole entry, looked up): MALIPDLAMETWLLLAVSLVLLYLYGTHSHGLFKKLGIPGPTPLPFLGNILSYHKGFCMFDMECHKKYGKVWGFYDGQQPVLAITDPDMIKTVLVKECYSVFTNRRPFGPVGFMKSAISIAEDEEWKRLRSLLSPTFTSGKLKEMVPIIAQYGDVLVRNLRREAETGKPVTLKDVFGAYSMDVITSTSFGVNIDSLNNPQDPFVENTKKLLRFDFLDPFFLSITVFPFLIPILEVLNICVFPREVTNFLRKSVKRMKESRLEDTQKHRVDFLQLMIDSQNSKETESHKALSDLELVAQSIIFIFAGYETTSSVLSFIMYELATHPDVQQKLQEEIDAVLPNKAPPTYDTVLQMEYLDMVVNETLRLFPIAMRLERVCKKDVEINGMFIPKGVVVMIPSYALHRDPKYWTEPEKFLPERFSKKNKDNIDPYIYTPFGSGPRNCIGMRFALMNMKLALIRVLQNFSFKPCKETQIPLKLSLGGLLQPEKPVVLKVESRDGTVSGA

In this test the target is Cytochrome P450 3A4 (Homo sapiens) (UniProt P08684). As to the kind of experiment: Cytochrome P450 Family 3 Subfamily A Member 4 (CYP3A4) small molecule antagonists: luciferase reporter qHTS assay (AID 1671201). Also: nearly all actives have a fitted effect of over 50% in size. The following applies: P450-Glo CYP3A4 enzyme, luciferin luminescence, 1 h; series mostly up to 115 µM; activity change, negative = inhibition: at the top concentration. From the text:
National Center for Advancing Translational Sciences [NCATS]
U.S. Environmental Protection Agency [EPA]
National Institutes of Environmental Health Sciences [NIEHS]
National Toxicology Program [NTP]
U.S. Food and Drug Administration [FDA]
Cytochrome P450 (CYP) enzymes are membrane-bound hemeproteins that play a key role in metabolism of drugs and xenobiotics. Evaluation of the effect of chemicals on CYP isozymes is useful to minimize the adverse drug reactions and toxicities in drug development process. Tox21 chemicals were tested for their effect on CYP enzyme activities by using P450-Glo (TM) screening systems (Promega Corporation, Madison, WI). These systems provide a luminescent method containing proluciferin substrates and are converted to luciferin products by CYP isozymes. The luciferin products formed are detected with a luciferin detection reagent, and the amount of light produced is proportional to CYP activity. P450-Glo (TM) CYP3A4 screening system (Catalog. No. V9910) was used to detect the compounds that interfere in CYP3A4 activity. The positive control compound used for CYP3A4 assay is ketoconazole (Sigma-Aldrich, St. Louis, MO).
Tox21 Assay Protocol Summary:
Two ul of enzyme-substrate mix was dispensed into medium binding white/solid 1536-well plates (Greiner Bio-One North America Inc., Monroe, NC) using a BioRaptr Flying Reagent Dispenser (FRD, Beckman Coulter, Brea, CA). Compounds dissolved in DMSO and positive control (ketoconazole) were transferred to the assay plates at 23 nl using a Pintool station (Wako, San Diego, CA). The assay plates were incubated at room temperature for 10 min. Then 2 ul of NADPH regeneration solution was added to each well of the assay plates using an FRD and incubated at room temperature for 1 h. The reaction was stopped by adding 4 ul of detection reagent using an FRD and after 20 min incubation at room temperature the luminescence signal was measured using a ViewLux plate reader (Perkin Elmer, Shelton, CT). Data were expressed as relative luminescence units.
As for `CCCCC(=O)O`, the Potency entry was “inactive”.

Regarding `Cc1ccncc1`, the Potency result was “inactive”.

Regarding `COC(=O)CCCCC(=O)OC`, the Potency result is “inactive”.

Consider `C1CCCNCC1`, for which the Potency entry is “inactive”.

For the molecule `O=C(c1ccccc1)c1ccc(O)c(O)c1O`, the Potency result was “inactive”.

For the molecule `CCCCCNCCCCC`, the Potency entry is “inactive”.

Consider `O=[N+]([O-])c1ccccc1C(F)(F)F`, for which the Potency result is “inactive”.

In the case of `CC(=O)C(C)C`, the Potency entry was “inactive”.

With `Brc1ccc(Oc2ccc(Br)cc2)cc1`, the Potency entry is “inactive”.

As for `N#CCC(=O)O`, the Potency result is “inactive”.

Regarding `CCCCCCCCCCCC(=O)N(C)CC(=O)O`, the Potency result is “inactive”.

In the case of `NC(=O)NC(N)=O`, the Potency entry was “inactive”.

Regarding `O=Cc1ccc(CO)o1`, the Potency result was “inactive”.

Take `COc1c(Cl)ccc(Cl)c1C(=O)O`: the Potency result is “inactive”.

For the molecule `Cc1cc(C)c(O)c(C)c1`, the Potency entry is “inactive”.

As to `COc1ccc([C@@H]2CC(=O)c3c(O)cc(O[C@@H]4O[C@H](CO[C@@H]5O[C@@H](C)[C@H](O)[C@@H](O)[C@H]5O)[C@@H](O)[C@H](O)[C@H]4O)cc3O2)cc1OC`, the Potency entry was “inactive and 21.7 µM (active)”.

Regarding `Cc1cc(C)cc(O)c1`, the Potency entry was “inactive”.

As for `Cc1nnc(NS(=O)(=O)c2ccc(N)cc2)s1`, the “activity change, negative = inhibition” value is 6% [at 52.9 µM] (inactive).

With `CCCCCCCCO`, the Potency entry was “inactive”.

Turning to `COCN(COC)c1nc(N(COC)COC)nc(N(COC)COC)n1`, the “activity change, negative = inhibition” value was -20% (inactive).

For the molecule `Cc1ncc(CO)c(CO)c1O`, the Potency entry was “inactive”.

For the molecule `C=CC(C)(C)C`, the Potency result was “inactive”.

Take `CC1=CC(=O)CC(C)(C)C1`: the Potency entry is “inactive”.

For the molecule `CC(C)=CCC/C(C)=C/C=O`, the Potency result is “inactive and 35.6 µM (active)”.

Consider `CC(=O)c1nccs1`, for which the Potency entry was “inactive”.

Regarding `Cc1cc(CC(=O)O)n(C)c1C(=O)c1ccc(Cl)cc1`, the Potency result was “inactive”.

As for `Cc1ccc(C)c(S(=O)(=O)O)c1`, the Potency result was “inactive”.

In the case of `C[Si](C)(C)N[Si](C)(C)C`, the “activity change, negative = inhibition” value was -0.632% (inactive).

On to `CCCCCCC(=O)O`, for which the Potency result is “inactive”.

On to `CC(=O)OCc1ccc2c(c1)OCO2`, for which the Potency is 20.1 µM (active) and 39.9 µM (active).

For the molecule `CC(=O)Nc1ccc(CC(=O)O)cc1`, the Potency entry is “inactive”.

Take `OC[C@H]1O[C@@H](Oc2ccc(O)cc2)[C@H](O)[C@@H](O)[C@@H]1O`: the Potency result is “inactive”.

With `O=C(O)Cc1c[nH]c2ccccc12`, the Potency entry is “inactive”.

For the molecule `Cc1ccccc1C=O`, the Potency result is “inactive”.

Regarding `CC(=O)OC(C)(C)C1CC=C(C)CC1` (stereo not given), the Potency result was “inactive and 31.7 µM (active)”.

With `COC(=O)OC`, the Potency entry was “inactive”.

`O=C1O[C@H]([C@H](O)CO)C(O)=C1O`: the Potency entry was “inactive”.

In the case of `O=C(O)C1=NN(c2ccc(S(=O)(=O)O)cc2)C(=O)C1`, the Potency result was “inactive”.

Consider `O=C1CCCCCCCCCCC1`, for which the Potency entry is “inactive”.

For the molecule `CCn1cc(C(=O)O)c(=O)c2cc3c(cc21)OCO3`, the activity change, negative = inhibition is -0.272% [at 23.6 µM] (inactive).
